Records with an inconclusive call do not appear. A call without a number means that no potency is given here. Calls of active or inactive are those of the source. Calls follow the shape of the dose curve; as a rule, active = well fitted curve in the direction sought with a large enough effect; inconclusive = small, poorly fitted or top-dose-only effect, or another doubt; inactive = no such curve, though single readings can be large; an effect the other way counts as inactive or inconclusive.

A short description of assay [1]: qHTS to identify inhibitors of the type 1 interferon - major histocompatibility complex class I in skeletal muscle: primary screen against the NCATS LOPAC collection (AID 1347405).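 Also: lytic HiBiT luminescence reporting HLA-B protein level.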 Also: potency is read from the fitted curve at half-maximal effect. The method, boiled down: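 Immortalized human C25cl48 myoblasts with HiBiT knocked into endogenous HLA-B*08:01 were stimulated with 4.0 ng/ml IFN-beta and given compounds in a 7-point, 1:4.3 titration from 46 uM final; after 24 hrs, lytic HiBiT luminescence was read.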
A general note: qHTS replaces the single test concentration by a dilution series.

Assay [2] is described as follows: qHTS for inhibitors of adenylyl cyclases using a fission yeast platform: a pilot screen against the NCATS LOPAC library (AID 1347410). The method, boiled down: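 S. pombe CHP2027 (AC9-GNAS-PDE4D2) carrying PKA-repressed fbp1-GFP, incubated 18 h at 30C in EMM with LOPAC compounds at up to 57 uM. GFP gain-of-signal read by laser scanning cytometry; DMSO negative control.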

Assay [3] can be described thus: Validation qHTS assay for inhibitors of Activation Induced Cytidine Deaminase (AID): UDG Counterscreen signal (AID 1347427). The method, boiled down:
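Counterscreen read of UDG activity (2 U/mL, 4/3x) in the FRET deamination format with AID (1 uM, 4/3x), DJC20/DJC23 substrates (250 nM, 4x), 4 h at room temperature. NaOH stop, fluorescence at 560 ex/665 em.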

Assay [4] deals with Single-stranded DNA cytosine deaminase (Homo sapiens) (UniProt Q9GZX7). Nature of the assay: Validation qHTS assay for inhibitors of Activation Induced Cytidine Deaminase (AID): AID signal (AID 1347429). Summed up: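 AID and UDG were combined and compounds added at final up to 114 uM, then DJC20/DJC23 FRET substrate was added for 4 hr at room temperature. NaOH was then added for 30 min before fluorescence was read at 540/590 nm.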
Chain of Single-stranded DNA cytosine deaminase (Homo sapiens) (Q9GZX7 whole entry, looked up): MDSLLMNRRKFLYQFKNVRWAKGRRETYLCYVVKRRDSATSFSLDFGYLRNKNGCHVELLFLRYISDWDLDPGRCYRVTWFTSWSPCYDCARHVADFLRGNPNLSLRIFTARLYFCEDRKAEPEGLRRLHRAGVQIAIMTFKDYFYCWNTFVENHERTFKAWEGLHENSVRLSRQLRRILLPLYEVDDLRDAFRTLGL

A short description of assay [5]: qHTS to identify inhibitors of the type 1 interferon - major histocompatibility complex class I in skeletal muscle: primary screen against the NCATS Pharmaceutical Collection (AID 1347407).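 Also: luminescence of HiBiT knocked into endogenous HLA-B as interferon-induced MHC class I level.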 The method, boiled down: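 Immortalized human myoblasts (C25cl48) with HiBiT knocked into endogenous HLA-B*08:01 were stimulated with 4.0 ng/ml IFN-beta and treated with compounds ([…] top 46 uM) for 24 hrs at 37 C. HiBiT lytic luminescence read.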

Assay [6] addresses Protein phosphatase 1D (Homo sapiens) (UniProt O15297). Kind of assay: RapidFire Mass Spectrometry qHTS Assay for Modulators of WT P53-Induced Phosphatase 1 (WIP1) (AID 1347424).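 Also: amount of dephosphorylated VEPPL-S-QETFS peptide product formed by WIP1; series mostly up to about 63 µM.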 The method, boiled down: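 WIP1 (10 nM final) was preincubated 1 h at room temperature with compounds in Tris-HCl pH 7.5, 30 mM MgCl2, TCEP, EGTA, BSA; 2 uM VEPPL-pS-QETFS phosphopeptide was added for 5 min, quenched with formic acid, and dephosphorylated product quantified by RapidFire MS.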

Assay [7] has the same target. Nature of the assay: Rhodamine-PBP qHTS Assay for Modulators of WT P53-Induced Phosphatase 1 (WIP1) (AID 1347425). Summed up: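 Steps: enzyme with Rh-PBP sensor and compounds, room-temperature incubation of 1 hr, baseline read, addition of VEPPL-pS-QETFS (10 uM final), kinetic fluorescence reads at 525/598 nm. Activity equals final minus baseline signal.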

Chain of Protein phosphatase 1D (Homo sapiens) (O15297 whole entry, looked up): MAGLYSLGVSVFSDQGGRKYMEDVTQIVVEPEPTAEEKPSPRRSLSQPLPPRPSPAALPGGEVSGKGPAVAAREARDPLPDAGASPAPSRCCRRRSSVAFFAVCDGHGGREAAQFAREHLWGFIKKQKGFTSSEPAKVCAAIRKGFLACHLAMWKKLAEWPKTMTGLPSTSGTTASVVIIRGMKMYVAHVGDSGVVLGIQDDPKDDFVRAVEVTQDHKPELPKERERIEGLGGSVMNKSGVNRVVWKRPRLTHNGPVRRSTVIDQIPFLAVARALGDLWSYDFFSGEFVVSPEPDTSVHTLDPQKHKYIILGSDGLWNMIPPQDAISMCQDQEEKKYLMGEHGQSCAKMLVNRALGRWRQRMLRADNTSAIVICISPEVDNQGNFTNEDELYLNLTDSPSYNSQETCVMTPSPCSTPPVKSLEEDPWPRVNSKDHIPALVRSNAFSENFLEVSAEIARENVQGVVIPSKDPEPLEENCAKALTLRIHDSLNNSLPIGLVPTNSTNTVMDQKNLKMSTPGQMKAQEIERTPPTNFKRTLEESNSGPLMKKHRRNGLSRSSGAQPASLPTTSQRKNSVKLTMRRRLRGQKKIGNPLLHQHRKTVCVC

Take `NC(=O)c1ccc(OCC(O)CN2CC=C(c3ccc(F)cc3)CC2)cc1` (stereo unspecified): the Potency entry in assay [1], in assay [3] and in assay [4] was “inactive” in each case. Besides, the result in assay [2] was inactive.

For `CN1CCc2cc(O)cc3c2[C@H]1Cc1ccc(O)c(O)c1-3`, in assay [2], the compound was classed as inactive. For the same compound, the Potency entry in assay [3] and in assay [4] was “inactive” throughout.

As for `C[C@]12Cc3cn4c(nc3C=C1CCC1C2CC[C@@]2(C)[C@H]1CC[C@@]2(O)C#N)nc1ccccc14` (stereo partly specified), the call in assay [2] was inactive. Further, the Potency entry in assay [3] and in assay [4] was “inactive” throughout.

For `CC(=O)OCC1=C(C(=O)O)N2C(=O)[C@@H](NC(=O)CCC[C@@H](N)C(=O)O)[C@H]2SC1`, the Potency result in assay [1], in assay [3] and in assay [4] was “inactive” each time. Besides, in assay [2], the outcome was inactive.

As for `CC(Cc1ccc(OCC(=O)O)cc1)NCC(O)c1cccc(Cl)c1` (stereo unspecified), the Potency result in assay [1], in assay [3] and in assay [4] was “inactive” each time. In addition, the result in assay [2] was inactive.

For the compound `CC(N)c1cccc(Cl)c1Cl` (stereo unspecified), the Potency entry in assay [1], in assay [3] and in assay [4] was “inactive” each time. In assay [2], the compound was called inactive.

`OC1CCCCC1N1CCC(c2ccccc2)CC1` (stereo unspecified): the Potency result in assay [1], in assay [3] and in assay [4] was “inactive” throughout. Further, the call in assay [2] was inactive.

On to `c1ccc2c(c1)[I+]c1ccccc1-2`, for which the Potency in assay [1] is 8.91 µM (active). Moreover, the Potency result in assay [4] was “inactive”.

With `COc1ccc2c(c1O)-c1cccc3c1[C@@H](C2)N(C)CC3`, the Potency result in assay [1], in assay [3] and in assay [4] was “inactive” each time. In addition, the call in assay [2] was inactive.

With `CP(=O)(O)C1=CCNCC1`, the Potency entry in assay [1], in assay [3] and in assay [4] was “inactive” in each case. Also, the call in assay [2] was inactive.

Regarding `CCCN(CCC)CCc1ccc(O)c(O)c1`, the Potency result in assay [1], in assay [3] and in assay [4] was “inactive” each time. In assay [2], the outcome was inactive.

For the compound `N[C@@]1(C(=O)O)CC[C@@H](C(=O)O)C1`, the Potency result in assay [1], in assay [3] and in assay [4] was “inactive” in each case. Further, the compound was called inactive in assay [2].

Turning to `CCCN1CCC[C@@H](c2cccc(O)c2)C1`, the Potency result in assay [1], in assay [3] and in assay [4] was “inactive” each time. Besides, the outcome in assay [2] was inactive.

Turning to `Oc1ccc2c3c1O[C@H]1c4[nH]c5ccccc5c4C[C@@]4(O)C(C2)N(CC2CC2)CCC314` (stereo partly specified), the Potency result in assay [1], in assay [3] and in assay [4] was “inactive” throughout. Also, in assay [2], the compound was called inactive.

`O=[N+]([O-])c1ccc2nc(N3CCNCC3)ccc2c1`: the outcome in assay [2] was inactive. In addition, the Potency entry in assay [3] and in assay [4] was “inactive” throughout.

Regarding `COc1ccc2[nH]c3c(c2c1)CCNC3`, the Potency result in assay [1], in assay [3] and in assay [4] was “inactive” in each case. The call in assay [2] was inactive.

Turning to `C[N+]1(C)CCc2cc3c(cc2[C@H]1[C@@H]1OC(=O)c2c1ccc1c2OCO1)OCO3`, the Potency result in assay [1], in assay [3] and in assay [4] was “inactive” throughout. Further, the outcome in assay [2] was inactive.

As to `CCCSP(=O)(OCC)SCCC`, the compound was called inactive in assay [5] and in assay [7]. Moreover, the Potency result in assay [6] was “inactive”.

Source of the values: PubChem BioAssay (NCATS).
